biological target: Solute carrier family 2, facilitated glucose transporter member 1 (Homo sapiens) (UniProt P11166); test: ST_JUDE_LEISH: Cytotoxicity at 2uM final concentration against transgenic Leishmania Mexicana promastigotes LmGLUT1 that are glucose transport deficient and complemented with the human glucose transporter GLUT1. Activity is measured by DNA content using SYBR green in vitro; assay type: functional
Sequence (P11166 whole entry): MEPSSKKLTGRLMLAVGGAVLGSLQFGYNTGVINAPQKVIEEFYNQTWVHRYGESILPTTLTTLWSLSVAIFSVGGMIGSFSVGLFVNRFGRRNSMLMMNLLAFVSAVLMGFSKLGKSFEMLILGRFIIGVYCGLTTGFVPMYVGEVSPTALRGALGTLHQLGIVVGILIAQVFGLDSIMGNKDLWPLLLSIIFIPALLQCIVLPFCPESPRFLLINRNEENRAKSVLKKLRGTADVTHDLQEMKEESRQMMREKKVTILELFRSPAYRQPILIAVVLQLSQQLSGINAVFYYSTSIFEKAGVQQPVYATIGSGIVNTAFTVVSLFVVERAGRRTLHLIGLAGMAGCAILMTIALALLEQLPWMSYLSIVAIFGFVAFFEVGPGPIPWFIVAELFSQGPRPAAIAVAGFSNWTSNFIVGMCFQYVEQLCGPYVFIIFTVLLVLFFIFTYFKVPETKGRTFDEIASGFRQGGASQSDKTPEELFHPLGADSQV

| SMILES | inhibition |
| --- | --- |
| CCC(C)NC(=O)Nc1ccc(-c2cccc(-c3nc4ccccc4[nH]3)c2)cc1 (centres undefined) | -0.78% |
| COc1cc(CNCCCNc2nc(=O)c3sccc3[nH]2)c2[nH]cc(Cl)c2c1 | 92.7% |
| CC(C)Oc1cccc(-c2ccc(C(=O)NCC3CCCN(Cc4cccc(C(F)(F)F)c4)C3)s2)c1 (centres undefined) | -1.06% |
| CCN(C)c1cc(C(=O)N[C@@H](Cc2ccccc2)[C@H](O)CNC(C)(C)c2cccc(OC)c2)cc(N2CCCC2=O)c1 | 1.69% |
| CN(C)CCCOc1cc(NC(=O)Nc2ccc(-c3ccncc3)c3ccccc23)ccc1I | 6.91% |
| Cc1n[nH]c2cc(Nc3nccc(Nc4ccc(Oc5ccccc5)cc4)n3)ccc12 | 11.3% |
| O=C(CC1CCCC1)Nc1ccc2c(c1)CCC2 | 2.83% |
| O=C1CCCN1CCCNCc1ccc(-c2cccc(-c3nc4ccccc4[nH]3)c2)cc1 | 4.17% |
| N#Cc1ccc2c(c1)CCN(CCC1CCC(NC(=O)c3cc4ccc(Br)cc4[nH]3)CC1)C2 (centres undefined) | 1.19% |

biological target: Hexose transporter 1 (Plasmodium falciparum) (UniProt O97467); test: ST_JUDE_LEISH: Cytotoxicity at 2uM final concentration against transgenic Leishmania Mexicana promastigotes LmPfHT that are glucose transport deficient and complemented with the Plasmodium falciparum hexose transporter. Activity is measured by DNA content using SYBR green in vitro; assay type: functional

| SMILES | inhibition |
| --- | --- |
| Cc1ccc(CN2CCCN(Cc3cccc(NC(=O)c4ccc(Cl)c(Cl)c4)c3)CC2)cc1 | -2.91% |
| O=C(NC1CC1)c1ccc2cc(C(=O)N3Cc4ccccc4C(c4ccccc4)C3)ccc2c1 (centres undefined) | -0.61% |
| O=C(Nc1ccc(Oc2ccccc2)cc1)N[C@@H](Cc1ccc(O)cc1)C(=O)NC1CCN(Cc2ccc(O)c([N+](=O)[O-])c2)C1 (some centres undefined) | 1.19% |
| OC(COCc1ccc(-c2ccccc2)cc1)CN1CCCCC1 (centres undefined) | 1.99% |
| CC(C)c1ncc(-c2ccncc2)c(C2CCC(CNC(=O)c3ccncc3)CC2)n1 (centres undefined) | -0.19% |
| Nc1cccc(CNCc2ccc(-c3ccc(-c4nc5cc(C(F)(F)F)ccc5[nH]4)s3)cc2)c1 | 1.24% |
| Cc1ccccc1C1CCN(C2CCC(NC(=O)/C=C/c3cc(F)ccc3C(F)(F)F)CC2)CC1 (centres undefined) | -0.94% |
| O=[N+]([O-])c1nc(Br)n(Cc2ccc(Cl)cc2)n1 | 3.81% |
| Cc1ccc(NS(=O)(=O)c2cccs2)cc1-c1cccc(C(=O)Nc2ccc(F)cc2)c1 | 3.65% |
| Nc1nccc2ccc(-c3ccnc(NCc4cccnc4)n3)cc12 | 7.15% |
| O=C(/C=C/c1ccc(Cl)c(Cl)c1)NCCCCCN1CCCN(C(=O)Nc2ccc([N+](=O)[O-])cc2)CC1 | 1.11% |
| CCc1c(C)nc(-n2nc(C)cc2NC(=O)C2c3ccccc3Oc3ccccc32)[nH]c1=O | -0.55% |
| CN1CC[C@@H](Oc2cc(NC(=O)Nc3ccc(Cl)c(C(F)(F)F)c3)ccc2Cl)C1 | 0.12% |
| COc1ccc(-c2ccc(Nc3cccc(S(=O)(=O)CCN4CCC(CCN(C)C)CC4)c3)nc2)cn1 | -1.68% |
| CCCc1cc(=O)[nH]c(-n2nc(C)cc2NC(=O)C(CC)c2ccccc2)n1 (centres undefined) | 38.3% |
| CCCCNC(=N)c1ccc(OCCCCCOc2ccc(C(=N)NCCCC)cc2)cc1 | 2.05% |
| CS(=O)(=O)c1ccc2[nH]c(-c3cc(-c4ccc(OCCN5CCOCC5)cc4)cnc3N)nc2c1 | 6.02% |
| Cc1sc(CNCCCNc2cc(=O)c3ccccc3[nH]2)cc1Br | 0.97% |
| COc1ccc(CNCc2ccccc2)cc1-c1ccc(S(=O)(=O)NCCN2CCCC2)s1 | 2.19% |
| Cc1cccc2nc(-c3cccc(-c4ccc(NC(=O)C5CCCO5)cc4)c3)[nH]c12 (centres undefined) | 3.31% |

| SMILES | inhibition |
| --- | --- |
| O=C(/C=C/c1ccc(Cl)c(Cl)c1)NCCCCCN1CCCN(C(=O)Nc2cccc(C(F)(F)F)c2)CC1 | 2.84% |
| Cc1cccc2nc(-c3ccc(-c4cccc(NC(=O)CN5CCN(C)CC5)c4)s3)[nH]c12 | -1.13% |
| O=C(Nc1nc2cc(S(=O)(=O)NCc3ccc(Cl)c(Cl)c3)ccc2n1CCCN1CCCC1)c1ccc(Cl)cc1 | 1.6% |
| O=C(Nc1ccccc1)Nc1cccc(-c2nn3c(OCC4CCCCN4)cccc3c2-c2ccncc2)c1 (centres undefined) | 1.67% |
| CCC(C)NCCC(c1ccccc1)c1ccccc1O (centres undefined) | 4.69% |
| CCOc1ccc(CCC(=O)O)cc1OCC | 3.36% |
| O=C(NC1CCC1)C1CCN(C(c2ccc(Cl)cc2)c2ccc(Cl)cc2)CC1 | 1.93% |
| COc1cc(Cc2cnc(N)nc2N)c2c(c1OC)OC(C)C=C2 (centres undefined) | 2.39% |
| CCOc1cccc(C(=O)Nc2ccc(-c3nc4ccccc4[nH]3)cc2)c1 | 3.79% |
| O=C(Nc1cccc(-c2ccc(-c3nc4cc(C(F)(F)F)ccc4[nH]3)cc2)c1)c1ccncc1 | 0.73% |
| Oc1cc(Nc2ccnc3cc(-c4ccc(CN5CCCCC5)o4)c(Cl)cc23)c(Cl)cc1F | 1.8% |
| CCC(C)NC(=O)Nc1ccc(-c2cccc(-c3nc4ccccc4[nH]3)c2)cc1 (centres undefined) | 4.24% |
| COc1cc(CNCCCNc2nc(=O)c3sccc3[nH]2)c2[nH]cc(Cl)c2c1 | 96.7% |
| CC(C)Oc1cccc(-c2ccc(C(=O)NCC3CCCN(Cc4cccc(C(F)(F)F)c4)C3)s2)c1 (centres undefined) | -1.35% |
| CCN(C)c1cc(C(=O)N[C@@H](Cc2ccccc2)[C@H](O)CNC(C)(C)c2cccc(OC)c2)cc(N2CCCC2=O)c1 | 0.79% |
| CN(C)CCCOc1cc(NC(=O)Nc2ccc(-c3ccncc3)c3ccccc23)ccc1I | 6.1% |
| Cc1n[nH]c2cc(Nc3nccc(Nc4ccc(Oc5ccccc5)cc4)n3)ccc12 | 7.61% |
| O=C(CC1CCCC1)Nc1ccc2c(c1)CCC2 | 3.17% |
| O=C1CCCN1CCCNCc1ccc(-c2cccc(-c3nc4ccccc4[nH]3)c2)cc1 | 3.74% |
| N#Cc1ccc2c(c1)CCN(CCC1CCC(NC(=O)c3cc4ccc(Br)cc4[nH]3)CC1)C2 (centres undefined) | 0.57% |

Source: ChEMBL document CHEMBL3433997, “St. Jude Leishmania screening dataset” (2016)
